# Data: PubChem BioAssay (NCATS)
# Records with an inconclusive call do not appear. Values without a mark were called inactive. The source made the active and inactive calls. The call rests on the fitted dose curve; in most records, active means well fitted cell-killing curve with a large enough effect; inconclusive means small, poorly fitted or top-dose-only effect, or effect the other way; inactive means no such curve, though single readings can be large or run the other way.
# Legend:
# [1] = Quantitative High-Throughput drug screen in 47 multiple myeloma cell lines against the NCATS MIPE library collection: L363_DSMZ cell viability assay (AID 1918984); further: nearly all actives have a fitted effect of over 40% in size
# Procedure, shortened: (§1)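 500 cells/well; MIPE 4.0 drugs pin-transferred; 48 h, 37C, 5% CO2. CellTiter-Glo, 5 min RT, luminescence. Controls: DMSO 100%, media 0%.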
# [2] = Quantitative High-Throughput drug screen in 47 multiple myeloma cell lines against the NCATS MIPE library collection: OCIMY7_PLB cell viability assay (AID 1918987); details: OCI-MY7 myeloma viability, CellTiter-Glo ATP, 48 h; viability (% of DMSO): at 45.8 µM (top of the series); further: nearly all actives have a fitted effect of over 65% in size
# Procedure, shortened: as §1
# [3] = Quantitative High-Throughput drug screen in 47 multiple myeloma cell lines against the NCATS MIPE library collection: U266_ATCC cell viability assay (AID 1919864); further: nearly all actives have a fitted effect of over 35% in size;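 on viability (% of DMSO control): 0% = media-only wells without cells and 100% = DMSO-only wells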
# Procedure, shortened: as §1
# [4] = Quantitative High-Throughput drug screen in 47 multiple myeloma cell lines against the NCATS MIPE library collection: VP6_DJ cell viability assay (AID 1919867); further: nearly all actives have a fitted effect of over 40% in size
# Procedure, shortened: as §1
# [5] = Quantitative High-Throughput drug screen in 47 multiple myeloma cell lines against the NCATS MIPE library collection: PCM6_Riken cell viability assay (AID 1919870); further: nearly all actives have a fitted effect of over 30% in size
# Procedure, shortened: as §1
# [6] = Quantitative High-Throughput drug screen in 47 multiple myeloma cell lines against the NCATS MIPE library collection: OPM2_DSMZ cell viability assay (AID 1919872); further: nearly all actives have a fitted effect of over 30% in size
# Procedure, shortened: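 Steps: seed 500 cells per well; pin-transfer MIPE 4.0 library; incubate 48 h at 37C, 5% CO2, humidified; add CellTiter-Glo, 5 min room temperature; read luminescence.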
# [7] = Quantitative High-Throughput drug screen in 47 multiple myeloma cell lines against the NCATS MIPE library collection: XG1_PLB cell viability assay (AID 1919866); further: nearly all actives have a fitted effect of over 35% in size
# Procedure, shortened: as §1
# [8] = Quantitative High-Throughput drug screen in 47 multiple myeloma cell lines against the NCATS MIPE library collection: UTMC2_PLB cell viability assay (AID 1919868); details: CellTiter-Glo ATP luminescence, 48 h; viability (% of DMSO control): at 45.8 µM (top of the series); further: nearly all actives have a fitted effect of over 55% in size;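 on viability (% of DMSO control): 100% = DMSO-only wells and 0% = media-only wells without cells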
# Procedure, shortened: as §1
# [9] = Quantitative High-Throughput drug screen in 47 multiple myeloma cell lines against the NCATS MIPE library collection: KMS28PE_JCRB cell viability assay (AID 1918983); further: nearly all actives have a fitted effect of over 35% in size
# Procedure, shortened: as §1
# [10] = Quantitative High-Throughput drug screen in 47 multiple myeloma cell lines against the NCATS MIPE library collection: KMS34_JCRB cell viability assay (AID 1918985); further: nearly all actives have a fitted effect of over 40% in size
# Procedure, shortened: as §1
# [11] = Quantitative High-Throughput drug screen in 47 multiple myeloma cell lines against the NCATS MIPE library collection: OPM1_PLB cell viability assay (AID 1918989); further: nearly all actives have a fitted effect of over 40% in size
# Procedure, shortened: as §1
# [12] = Quantitative High-Throughput drug screen in 47 multiple myeloma cell lines against the NCATS MIPE library collection: PE2_PLB cell viability assay (AID 1919869); further: nearly all actives have a fitted effect of over 35% in size
# Procedure, shortened: as §1
# [13] = Quantitative High-Throughput drug screen in 47 multiple myeloma cell lines against the NCATS MIPE library collection: RPMI8226_ATCC cell viability assay (AID 1919871); further: nearly all actives have a fitted effect of over 30% in size
# Procedure, shortened: as §1
# [14] = Quantitative High-Throughput drug screen in 47 multiple myeloma cell lines against the NCATS MIPE library collection: KMS28BM_JCRB cell viability assay (AID 1919874); further: nearly all actives have a fitted effect of over 35% in size
# Procedure, shortened: as §1
# [15] = Quantitative High-Throughput drug screen in 47 multiple myeloma cell lines against the NCATS MIPE library collection: OCIMY5_PLB cell viability assay (AID 1918988); further: nearly all actives have a fitted effect of over 65% in size
# Procedure, shortened: as §1
# [16] = Quantitative High-Throughput drug screen in 47 multiple myeloma cell lines against the NCATS MIPE library collection: KMS11_JCRBsus cell viability assay (AID 1919873); further: nearly all actives have a fitted effect of over 50% in size
# Procedure, shortened: as §1
# [17] = Quantitative High-Throughput drug screen in 47 multiple myeloma cell lines against the NCATS MIPE library collection: SKMM1_PLB cell viability assay (AID 1919863); details: SKMM1 myeloma viability, CellTiter-Glo ATP, 48 h; viability: hits give low values; further: nearly all actives have a fitted effect of over 35% in size
# Procedure, shortened: as §1
# [18] = Quantitative High-Throughput drug screen in 47 multiple myeloma cell lines against the NCATS MIPE library collection: XG6_PLB cell viability assay (AID 1919865); further: nearly all actives have a fitted effect of over 40% in size
# Procedure, shortened: as §1
# Potency means the concentration at half of the fitted maximal effect.
compound,measurement,setting,value
CC1CCC(C(=O)N(c2cc(C#CC(C)(C)C)sc2C(=O)O)C2CCC(O)CC2)CC1 (centres undefined),Potency,[1],inactive
same,Potency,[2],23.5 µM (active)
same,Potency,[3],inactive
same,Potency,[4],26.4 µM (active)
same,Potency,[5],20.9 µM (active)
same,Potency,[6],inactive
Clc1ccc(COC(Cn2ccnc2)c2ccc(Cl)cc2Cl)cc1 (centres undefined),Potency,[7],18.7 µM (active)
same,Potency,[4],20.9 µM (active)
same,Potency,[6],inactive
COc1cc(N2CCC(N3CCN(C)CC3)CC2)ccc1Nc1ncc(Cl)c(Nc2ccccc2S(=O)(=O)C(C)C)n1,Potency,[8],inactive
COc1ccc(Cc2ccc(NC(N)=O)cc2)cc1-c1cccc(Cl)c1,Potency,[9],inactive
same,Potency,[10],inactive
same,Potency,[11],inactive
same,Potency,[3],8.33 µM (active)
same,Potency,[7],inactive
same,Potency,[12],inactive
same,Potency,[13],inactive
same,Potency,[6],inactive
same,Potency,[14],13.2 µM (active)
O=C(N[C@@H](c1ccccc1)[C@@H]1CCCCN1)c1cccc(C(F)(F)F)c1Cl,Potency,[15],18.7 µM (active)
same,Potency,[7],23.5 µM (active)
same,Potency,[8],inactive
same,Potency,[5],23.5 µM (active)
same,Potency,[13],1.66 µM (active)
same,Potency,[16],inactive
same,Potency,[14],inactive
c1ccc2c(-c3cnn4cc(-c5ccc(N6CCNCC6)cc5)cnc34)ccnc2c1,Potency,[17],9.35 µM (active)
same,Potency,[3],8.33 µM (active)
same,Potency,[5],0.935 µM (active)
COc1cc(N2CCC(N3CCN(C)CC3)CC2)ccc1Nc1ncnc(Nc2ccccc2S(=O)(=O)C(C)C)n1,Potency,[17],23.5 µM (active)
same,Potency,[18],7.43 µM (active)
same,Potency,[5],16.6 µM (active)
Oc1ccc(C2=Cc3ccc(O)cc3OC2)cc1,Potency,[9],18.7 µM (active)
same,Potency,[10],0.662 µM (active)
same,Potency,[15],2.96 µM (active)
same,Potency,[11],1.48 µM (active)
same,Potency,[17],11.8 µM (active)
same,Potency,[3],5.9 µM (active)
same,Potency,[18],1.32 µM (active)
same,Potency,[12],9.35 µM (active)
same,Potency,[13],5.9 µM (active)
Cc1cccc(Nc2nc(-c3ccncc3)cs2)c1,Potency,[1],18.7 µM (active)
same,Potency,[11],14.8 µM (active)
same,Potency,[3],inactive
same,Potency,[12],23.5 µM (active)
same,Potency,[6],10.5 µM (active)
N[C@@]1(C(=O)O)CS(=O)(=O)[C@H]2[C@H](C(=O)O)[C@H]21,Potency,[10],inactive
same,Potency,[3],4.18 µM (active)
same,Potency,[13],inactive
same,Potency,[6],inactive
same,Potency,[16],inactive
same,Potency,[14],inactive
CC=CC[C@@H](C)C(=O)[C@H]1C(=O)N[C@@H](C(C)C)C(=O)N(C)CC(=O)N(C)[C@@H](CC(C)C)C(=O)N[C@@H](C(C)C)C(=O)N(C)[C@@H](CC(C)C)C(=O)N[C@@H](C)C(=O)N[C@H](C)C(=O)N(C)[C@@H](CC(C)C)C(=O)N(C)[C@@H](CC(C)C)C(=O)N(C)[C@@H](C(C)C)C(=O)N1C,Potency,[2],16.6 µM (active)
same,Potency,[15],23.5 µM (active)
same,Potency,[17],14.8 µM (active)
same,Potency,[13],13.2 µM (active)
same,Potency,[16],14.8 µM (active)
O=c1cc(-c2ccc(O)cc2)oc2cc(O)cc(O)c12,Potency,[9],18.7 µM (active)
same,Potency,[10],13.2 µM (active)
same,Potency,[15],10.5 µM (active)
same,Potency,[11],18.7 µM (active)
same,Potency,[3],20.9 µM (active)
same,Potency,[8],inactive
same,Potency,[12],20.9 µM (active)
same,Potency,[13],23.5 µM (active)
same,Potency,[16],20.9 µM (active)
COc1ccc2cc(-c3nc(-c4ccc(S(C)=O)cc4)[nH]c3-c3ccncc3)ccc2c1 (centres undefined),Potency,[9],inactive
same,Potency,[15],14.8 µM (active)
same,Potency,[11],20.9 µM (active)
same,viability,[17],106%
same,Potency,[7],23.5 µM (active)
same,Potency,[12],14.8 µM (active)
same,Potency,[6],inactive
same,Potency,[16],23.5 µM (active)
CO[C@H]1C[C@@H]2CC[C@@H](C)[C@@](O)(O2)C(=O)C(=O)N2CCCC[C@@H]2C(=O)O[C@H]([C@H](C)C[C@@H]2CC[C@H](OC(=O)C(C)(CO)CO)[C@H](OC)C2)CC(=O)[C@H](C)C=C(C)[C@@H](O)[C@@H](OC)C(=O)[C@H](C)C[C@H](C)C=CC=CC=C1C,Potency,[2],14.8 µM (active)
same,Potency,[4],20.9 µM (active)
COc1ccc2c(Oc3ccc(NC(=O)c4c(C)n(CC(C)(C)O)n(-c5ccccc5)c4=O)cc3F)ccnc2c1,Potency,[2],16.6 µM (active)
same,Potency,[15],23.5 µM (active)
same,Potency,[11],18.7 µM (active)
same,Potency,[18],20.9 µM (active)
same,Potency,[7],14.8 µM (active)
same,Potency,[13],23.5 µM (active)
CCCCCCCCCCCC1=C(O)C(=O)C=C(O)C1=O,Potency,[1],0.469 µM (active)
same,Potency,[2],10.5 µM (active)
same,Potency,[15],29.6 µM (active)
same,Potency,[11],3.72 µM (active)
same,Potency,[18],0.372 µM (active)
same,Potency,[4],2.64 µM (active)
same,Potency,[6],7.43 µM (active)
Clc1ccc(CCC(Cn2ccnc2)Sc2c(Cl)cccc2Cl)cc1 (centres undefined),Potency,[3],inactive
same,Potency,[18],23.5 µM (active)
same,Potency,[4],26.4 µM (active)
same,Potency,[8],18.7 µM (active)
same,Potency,[12],20.9 µM (active)
same,Potency,[5],18.7 µM (active)
same,Potency,[16],20.9 µM (active)
CC(=NNC(=S)N1CCC1)c1ccccn1,Potency,[2],inactive
same,Potency,[11],0.0037 µM (active)
same,Potency,[17],0.0059 µM (active)
same,Potency,[8],inactive
same,Potency,[12],inactive
same,Potency,[13],0.0042 µM (active)
same,Potency,[6],0.0074 µM (active)
same,Potency,[16],0.0033 µM (active)
same,Potency,[14],0.0083 µM (active)
NC(=O)c1cccc(-c2cc(Nc3ccc(OC(F)(F)F)cc3)ncn2)c1,Potency,[1],8.33 µM (active)
same,Potency,[2],13.2 µM (active)
same,Potency,[11],18.7 µM (active)
same,Potency,[18],16.6 µM (active)
same,Potency,[4],14.8 µM (active)
same,Potency,[12],18.7 µM (active)
same,Potency,[13],inactive
same,Potency,[6],16.6 µM (active)
same,Potency,[16],29.6 µM (active)
